Results published in PubChem BioAssay (NCATS).
Records with an inconclusive call do not appear. Unmarked numbers belong to inactive results. The call rests on the fitted dose curve; in most records, active means well fitted inhibition curve with a large enough effect; inconclusive means small, poorly fitted or top-dose-only effect; inactive means flat fitted curve, though single readings scatter.
On the % scale 0 is the no-effect control and ±100 the full control effect.

These compounds were tested against DNA repair nuclease/redox regulator APEX1 (Homo sapiens) (UniProt P27695) (assay: qHTS Validation Assay for Inhibitors of the Human Apurinic/apyrimidinic Endonuclease 1 (APE1) (AID 1705;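 further: TAMRA fluorescence gain over two minutes as APE1 cuts a quenched THF abasic duplex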)). Details: purified APE1 endonuclease activity, fluorescence, titration; series mostly up to 57.1 µM; activity change, negative = inhibition: at the top concentration.
Sequence of DNA repair nuclease/redox regulator APEX1 (Homo sapiens) (P27695 whole entry, looked up): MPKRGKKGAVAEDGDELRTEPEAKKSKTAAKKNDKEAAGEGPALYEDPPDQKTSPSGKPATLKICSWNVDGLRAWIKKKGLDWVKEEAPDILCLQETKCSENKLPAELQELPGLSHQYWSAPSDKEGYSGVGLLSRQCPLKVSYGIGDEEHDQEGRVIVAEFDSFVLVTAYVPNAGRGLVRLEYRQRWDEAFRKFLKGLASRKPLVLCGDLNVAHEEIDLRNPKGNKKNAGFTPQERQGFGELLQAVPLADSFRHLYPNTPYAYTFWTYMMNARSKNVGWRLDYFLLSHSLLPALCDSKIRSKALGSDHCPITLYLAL
Description: Assay Provider: David M. Wilson, III, National Institute on Aging, NIH
Screening Center PI: Austin, C.P.
Screening Center: NIH Chemical Genomics Center [NCGC]
The apurinic/apyrimidinic endonuclease APE1 is the primary mammalian enzyme responsible for the removal of abasic (or AP) sites in DNA and functions centrally in the base excision DNA repair (BER) pathway. […] Thus, targeting APE1 could improve the efficacy of current treatment paradigms by promoting selective sensitization or protection of diseased and normal cells, respectively.
Inhibition of APE1 activity was screened by utilizing double-stranded short substrate containing tetrahydrofuran (THF) abasic site labeled with rhodamine-type fluorophore (TAMRA) at the 5'-end and with non-fluorescent Black Hole Quencher-2 (BHQ-2) at the opposing 3'-end. An increase in the fluorescence intensity due to incision of the abasic site by APE1 was used to measure the enzyme activity.
1. Substrate: 50 nM final concentration of TAMRA/BHQ-2 substrate dispensed throughout the plate.
2. Enzyme: […] nM APE1 final concentration in columns 1, 2, 5-48. Column 1 is neutral (100% activity)
3. Control: Pintool transfer of control inhibitor NSC-13755 to column 2 of all assay plates. Two-fold, 16 pt dilution in duplicate to produce final concentrations in the […] uM - […] nM range.
3. Buffer columns in columns 3 and 4 were used as negative control (no enzyme).
Three uL of enzyme were dispensed to 1536-well Greiner black solid bottom plates. Compounds (23 nL) were transferred via Kalypsys pintool. The plates were incubated for 15 min at room temperature, and then 1 uL of substrate solution was added to start the reaction. The plates were immediately transferred into ViewLux High-throughput CCD imager (Perkin-Elmer) in order to measure the reaction progress in kinetic mode (three reads every 60 seconds) using 525 nm excitation and 598 nm emission fluorescence protocol. The fluorescence intensity difference between the third and the first time points was used to compute reaction progress.
`C[C@]12CCC(=O)C=C1CC[C@@H]1[C@@H]2[C@@H](O)C[C@@]2(C)[C@H]1CC[C@]2(O)C(=O)COC(=O)CCC(=O)O` was tested, and the “activity change, negative = inhibition” value was 1.59%.
For `CC(C)N(CCC(=O)c1ccc2ccccc2c1)Cc1ccccc1`, the “activity change, negative = inhibition” value was -1.53%.
For `COc1ccccc1N1CCN(CCN2C(=O)CC3(CCCC3)CC2=O)CC1`, the “activity change, negative = inhibition” value was 21.6%.
With `Brc1ccc([C@H]2CN3CCSC3=N2)cc1` the “activity change, negative = inhibition” value was -11.1%.
`C[N+](C)(C)CCO` was tested, and the “activity change, negative = inhibition” value was -5.94%.
With `O=C1NC(c2cccc([N+](=O)[O-])c2)=CCN1c1ccccc1O` the “activity change, negative = inhibition” value was -4.54%.
`O=[N+]([O-])c1ccc(-c2nc(-c3ccc(F)cc3)c(-c3ccncc3)[nH]2)cc1` was tested, and the “activity change, negative = inhibition” value was -16.9%.
In the case of `Cn1cnc2c(NCc3ccccc3)nc(NCCO)nc21`, the “activity change, negative = inhibition” value is reported as 1.41%.
In the case of `COc1cccc2c1[C@@H]1CN(CCCCn3c(=O)[nH]c4c(sc5ncc(-c6ccccc6)nc54)c3=O)C[C@@H]1CO2`, the “activity change, negative = inhibition” value is reported as -7.92%.
With `NC(N)=NCCCCN=C(N)N` the “activity change, negative = inhibition” value was -6.14%.
